# Results published in PubChem BioAssay (EPA / NIEHS).
# Calls of active or inactive are those of the source. Rule for the calls: active = hit-call score of the fitted dose curve at least 0.9, where 1 is the maximum; inactive = score below 0.9.
# What was measured:
# [1] = read-out: CFLAR gene, CFLAR (gene 8837); test: LTEA_HepaRG_CFLAR: Life Technologies and Expression Analysis (LTEA) Assay for CFLAR gene using HepaRG (AID 2283455); conditions: mRNA level, 48 h; actives raise or lower the signal
# Procedure, shortened: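 Differentiated HepaRG cells in serum-free induction medium were exposed 48 h in duplicate to eight half-log concentrations up to 100 uM in 0.5% DMSO; mRNA measured by TaqMan qRT-PCR, normalized to ACTB, GAPDH, POLR2A; bidirectional fitting versus DMSO.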
# [2] = read-out: Forkhead box O1 (FOXO1), FOXO1 (gene 2308); test: LTEA_HepaRG_FOXO1: Life Technologies and Expression Analysis (LTEA) Assay for Forkhead box O1 (FOXO1) using HepaRG (AID 2283456); conditions: mRNA level, 48 h; actives raise or lower the signal
# Procedure, shortened: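 Differentiated HepaRG cells, in serum-free induction medium with 0.5% DMSO, exposed 48 h in duplicate to 8-point half-log series from 100 uM. FOXO1 mRNA measured by TaqMan qRT-PCR, normalized to ACTB, GAPDH, POLR2A; bidirectional fit versus DMSO.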
# [3] = read-out: growth arrest and DNA damage 45 (GADD45A), GADD45A (gene 1647); test: LTEA_HepaRG_GADD45A: Life Technologies and Expression Analysis (LTEA) Assay for growth arrest and DNA damage 45 (GADD45A) using HepaRG (AID 2283458); conditions: mRNA level, 48 h; actives raise or lower the signal
# Procedure, shortened: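 Differentiated HepaRG cells were exposed in duplicate for 48 h in serum-free induction medium to 8-point half-log concentrations up to 100 uM in 0.5% DMSO. GADD45A mRNA was measured by TaqMan qRT-PCR, normalized to ACTB, GAPDH and POLR2A, with bidirectional fitting versus DMSO.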
# [4] = read-out: Forkhead box O3 (FOXO3), FOXO3 (gene 2309); test: LTEA_HepaRG_FOXO3: Life Technologies and Expression Analysis (LTEA) Assay for Forkhead box O3 (FOXO3) using HepaRG (AID 2283459); conditions: mRNA level, 48 h; actives raise or lower the signal
# Procedure, shortened: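 Differentiated human HepaRG cells, 48 h post-plating, exposed in duplicate for 48 h in serum-free induction medium; 8-point half-log series from 100 uM in 0.5% DMSO. FOXO3 mRNA by TaqMan qRT-PCR, normalized to ACTB/GAPDH/POLR2A; bidirectional fit versus DMSO.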
# [5] = read-out: ABC Transporter (ABCB1), ABCB1 (gene 5243); test: LTEA_HepaRG_ABCB1: Life Technologies and Expression Analysis (LTEA) Assay for ABC Transporter (ABCB1) using HepaRG (AID 2283460); conditions: mRNA level, 48 h; actives raise or lower the signal
# Procedure, shortened: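 HepaRG cells exposed in duplicate for 48 h in serum-free induction medium to eight half-log concentrations up to 100 uM in 0.5% DMSO. ABCB1 mRNA quantified by qRT-PCR, normalised to ACTB, GAPDH and POLR2A; fitted bidirectionally versus DMSO.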
# [6] = read-out: ABC Transporter (ABCC3), ABCC3 (gene 8714); test: LTEA_HepaRG_ABCC3: Life Technologies and Expression Analysis (LTEA) Assay for ABC Transporter (ABCC3) using HepaRG (AID 2283462); conditions: mRNA level, 48 h; actives raise or lower the signal
# Procedure, shortened: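 Transcriptional change of ABCC3 in HepaRG after 48 h treatment, determined by qRT-PCR normalized to endogenous controls. Concentrations spanned eight half-log steps to 100 uM in 0.5% DMSO.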
# [7] = read-out: ABC Transporter (ABCC2), ABCC2 (gene 1244); test: LTEA_HepaRG_ABCC2: Life Technologies and Expression Analysis (LTEA) Assay for ABC Transporter (ABCC2) using HepaRG (AID 2283464); conditions: mRNA level, 48 h; actives raise or lower the signal
# Procedure, shortened: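 After plating and 48 h culture, HepaRG medium is replaced with serum-free induction medium and chemicals are added (8 concentrations, max 100 uM, 0.5% DMSO) for 48 h. Total RNA then undergoes qRT-PCR for ABCC2 with housekeeping normalization.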
# [8] = read-out: Broad substrate specificity ATP-binding cassette transporter ABCG2 (Homo sapiens) (UniProt Q9UNQ0); test: LTEA_HepaRG_ABCG2: Life Technologies and Expression Analysis (LTEA) Assay for ABC Transporter (ABCG2) using HepaRG (AID 2283465); conditions: mRNA level, 48 h; actives raise or lower the signal
# Procedure, shortened: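 Differentiated HepaRG cells were exposed for 48 h in serum-free induction medium to 8 half-log concentrations, top 100 uM, in 0.5% DMSO. ABCG2 mRNA was measured by qRT-PCR, normalized to ACTB, GAPDH and POLR2A, with bidirectional fitting versus DMSO.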
# [9] = read-out: ATP-citrate lyase (ACLY), ACLY (gene 47); test: LTEA_HepaRG_ACLY: Life Technologies and Expression Analysis (LTEA) Assay for ATP-citrate lyase (ACLY) using HepaRG (AID 2283466); conditions: mRNA level, 48 h; actives raise or lower the signal
# Procedure, shortened: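 Differentiated HepaRG cells exposed 48 h in serum-free induction medium to eight half-log concentrations up to 100 uM in 0.5% DMSO, duplicates. Transcript measured by Fluidigm TaqMan qRT-PCR, normalized to ACTB, GAPDH, POLR2A; bidirectional fit versus DMSO.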
# [10] = read-out: Peroxisomal acyl-coenzyme A oxidase 1 (ACOX1) gene, ACOX1 (gene 51); test: LTEA_HepaRG_ACOX1: Life Technologies and Expression Analysis (LTEA) Assay for Peroxisomal acyl-coenzyme A oxidase 1 (ACOX1) gene using HepaRG (AID 2283467); conditions: mRNA level, 48 h; actives raise or lower the signal
# Procedure, shortened: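 HepaRG cells, plated 48 h then switched to serum-free induction medium, were exposed in duplicate for 48 h to 8-point half-log concentrations up to 100 uM in 0.5% DMSO. ACOX1 mRNA was measured by qRT-PCR, normalized to ACTB/GAPDH/POLR2A, and fitted bidirectionally versus DMSO.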
# [11] = read-out: Alkaline Phosphatase, Placental (ALPP) gene, ALPP (gene 250); test: LTEA_HepaRG_ALPP: Life Technologies and Expression Analysis (LTEA) Assay for Alkaline Phosphatase, Placental (ALPP) gene using HepaRG (AID 2283468); conditions: mRNA level, 48 h; actives raise or lower the signal
# Procedure, shortened: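 Using human liver HepaRG cells, chemicals are tested in duplicate over 48 h at half-log concentrations topping at 100 uM; phenobarbital 1 mM serves as induction control. ALPP mRNA change by qRT-PCR, bidirectional fit against vehicle.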
# [12] = read-out: adenosine kinase (ADK) gene, ADK (gene 132); test: LTEA_HepaRG_ADK: Life Technologies and Expression Analysis (LTEA) Assay for adenosine kinase (ADK) gene using HepaRG (AID 2283471); conditions: mRNA level, 48 h; actives raise or lower the signal
# Procedure, shortened: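 Read-out is ADK transcript level measured by qRT-PCR and normalised to three housekeeping genes. Cells are human HepaRG, dosed for 48 h at up to 100 uM in 0.5% DMSO. Gain or loss of signal is fitted against DMSO controls.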
# [13] = read-out: Alpha-fetoprotein (AFP) gene, AFP (gene 174); test: LTEA_HepaRG_AFP: Life Technologies and Expression Analysis (LTEA) Assay for Alpha-fetoprotein (AFP) gene using HepaRG (AID 2283472); conditions: mRNA level, 48 h; actives raise or lower the signal
# Procedure, shortened: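 Human HepaRG cells plated 48 h, then switched to serum-free induction medium and exposed in duplicate for 48 h to 8-point half-log series from 100 uM in 0.5% DMSO. AFP mRNA by qRT-PCR, normalized to ACTB, GAPDH, POLR2A; bidirectional fit versus DMSO.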
# BCL2L11 (gene 10018) = test: LTEA_HepaRG_BCL2L11: Life Technologies and Expression Analysis (LTEA) Assay for Bcl-2 (BCL2L11) gene using HepaRG (AID 2283473); conditions: mRNA level, 48 h; actives raise or lower the signal
# Procedure, shortened: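 Human hepatic HepaRG cultures are treated 48 h with test chemicals (maximum 100 uM, 0.5% DMSO vehicle). Expression of BCL2L11 is measured by qRT-PCR against ACTB, GAPDH and POLR2A, with activity in either direction scored relative to vehicle.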
# [14] = read-out: Apolipoprotein A-V (APOA5) gene, APOA5 (gene 116519); test: LTEA_HepaRG_APOA5: Life Technologies and Expression Analysis (LTEA) Assay for Apolipoprotein A-V (APOA5) gene using HepaRG (AID 2283474); conditions: mRNA level, 48 h; actives raise or lower the signal
# Procedure, shortened: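 Concentration-response of APOA5 expression in HepaRG: eight half-log doses to 100 uM, 48 h, qRT-PCR normalized to ACTB/GAPDH/POLR2A, bidirectional fitting with 0.5% DMSO as baseline.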
# [15] = read-out: Bcl-2 (BAD) gene, BAD (gene 572); test: LTEA_HepaRG_BAD: Life Technologies and Expression Analysis (LTEA) Assay for Bcl-2 (BAD) gene using HepaRG (AID 2283469); conditions: mRNA level, 48 h; actives raise or lower the signal
# Procedure, shortened: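 Differentiated HepaRG cells were exposed in duplicate in 0.5% DMSO for 48 h to eight-point half-log concentrations up to 100 uM. BAD mRNA was measured by Fluidigm TaqMan qRT-PCR, normalized to ACTB, GAPDH and POLR2A, and fitted bidirectionally against DMSO.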
# [16] = CEETOX_H295R_TESTO: CeeTox H295R High-throughput Steroidogenesis Assay for Testosterone (TESTO) (AID 2283457); conditions: actives raise or lower the signal
# Procedure, shortened: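 Steroidogenesis in H295R cells following OECD 456 with minor changes; 48 h exposure. Medium testosterone by HPLC-MS/MS, DMSO as baseline, with MTT viability run in parallel.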
# [17] = read-out: Bcl-2 (BAX) gene, BAX (gene 581); test: LTEA_HepaRG_BAX: Life Technologies and Expression Analysis (LTEA) Assay for Bcl-2 (BAX) gene using HepaRG (AID 2283470); conditions: mRNA level, 48 h; actives raise or lower the signal
# Procedure, shortened: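 Differentiated human HepaRG cells, plated 48 h then switched to serum-free induction medium, were exposed 48 h to 8 half-log concentrations up to 100 uM in 0.5% DMSO; BAX mRNA measured by qRT-PCR, normalized to ACTB, GAPDH, POLR2A.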
# Chain of Broad substrate specificity ATP-binding cassette transporter ABCG2 (Homo sapiens) (Q9UNQ0 whole entry, looked up): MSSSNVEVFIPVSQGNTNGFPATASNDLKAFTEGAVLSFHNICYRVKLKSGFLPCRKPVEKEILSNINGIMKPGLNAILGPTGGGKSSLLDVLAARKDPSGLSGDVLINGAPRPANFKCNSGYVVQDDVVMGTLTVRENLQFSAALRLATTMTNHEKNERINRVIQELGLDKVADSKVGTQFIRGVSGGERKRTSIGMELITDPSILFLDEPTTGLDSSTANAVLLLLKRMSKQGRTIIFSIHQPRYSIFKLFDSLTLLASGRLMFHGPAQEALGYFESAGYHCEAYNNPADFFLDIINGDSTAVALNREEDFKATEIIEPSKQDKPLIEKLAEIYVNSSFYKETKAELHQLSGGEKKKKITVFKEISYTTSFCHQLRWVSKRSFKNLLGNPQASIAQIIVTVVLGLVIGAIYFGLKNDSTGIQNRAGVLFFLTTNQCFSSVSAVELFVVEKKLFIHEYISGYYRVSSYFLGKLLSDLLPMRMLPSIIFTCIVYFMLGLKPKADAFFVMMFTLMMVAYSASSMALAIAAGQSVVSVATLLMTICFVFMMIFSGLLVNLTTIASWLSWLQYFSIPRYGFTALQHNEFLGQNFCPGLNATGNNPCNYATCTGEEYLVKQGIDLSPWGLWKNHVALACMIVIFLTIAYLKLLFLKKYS
Compound,outcome [1],outcome [2],outcome [3],outcome [4],outcome [5],outcome [6],outcome [7],outcome [8],outcome [9],outcome [10],outcome [11],outcome [12],outcome [13],outcome (BCL2L11 (gene 10018)),outcome [14],outcome [15],outcome [16],AC50 [11],outcome [17],AC50 [13]
Cc1ccc(O)c(C)c1,inactive,inactive,inactive,inactive,inactive,inactive,inactive,inactive,inactive,inactive,inactive,inactive,inactive,inactive,inactive,–,–,–,–,–
C1CC2OC2CC1C1CO1 (stereo not given),inactive,inactive,inactive,inactive,inactive,inactive,inactive,inactive,–,inactive,inactive,inactive,inactive,inactive,inactive,inactive,–,–,–,–
O=C(NC(=O)c1c(F)cccc1F)Nc1cc(Cl)c(OC(F)(F)C(F)F)c(Cl)c1,inactive,inactive,inactive,inactive,–,inactive,inactive,inactive,–,inactive,inactive,inactive,inactive,inactive,inactive,–,inactive,–,–,–
CCNc1nc(NC(C)C)nc(SC)n1,inactive,inactive,inactive,–,inactive,inactive,inactive,–,inactive,inactive,–,inactive,–,inactive,inactive,inactive,inactive,17.9 µM (active),inactive,50 µM (active)
